# The supplement of paper PMC7411054
# Where a name gives a salt, the structure may show the parent alone.
# Legend:
# Conditions in all cases: treatment time: 24 h
# WPMY1-TUBA1B-RELA [1] = assay: lowest phenotypically active concentration; higher = less potent
# How it was run: (§1)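 Two criteria together defined phenotypic activity: deviation and reproducibility. Deviation meant ≥3 of 4 wells beyond the 95th percentile of Euclidean distances in solvent control wells, and reproducibility meant a median replicate Pearson correlation above the 95th percentile of non-replicates. Wells had been treated for 24 h at 0.3, 1, 3 or 9 µM in fifteen gene-edited A549, HepG2 and WPMY1 reporter lines before live imaging.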
# A549-ACTB-RAB5A = assay: phenotypically active (imaging signature differs from DMSO and reproducible) at any of 0.3-9 uM (binary (1 = active, 0 = inactive)); higher = active
# How it was run: as §1
# A549-CANX-COX4 = assay: as above
# How it was run: as §1
# A549-GM130-SQSTM1 = assay: as above
# How it was run: as §1
# A549-TP53BP1-CLTA = assay: as above
# How it was run: as §1
# A549-TUBA1B-RELA = assay: as above
# How it was run: as §1
# HepG2-ACTB-RAB5A = assay: as above
# How it was run: as §1
# HepG2-CANX-COX4 = assay: as above
# How it was run: as §1
# HepG2-GM130-SQSTM1 [2] = assay: as above
# How it was run: as §1
# HepG2-TP53BP1-CLTA = assay: as above
# How it was run: as §1
# HepG2-TUBA1B-RELA = assay: as above
# How it was run: as §1
# WPMY1-ACTB-RAB5A [3] = assay: as above
# How it was run: as §1
# WPMY1-CANX-COX4 [4] = assay: as above
# How it was run: as §1
# WPMY1-GM130-SQSTM1 [5] = assay: as above
# How it was run: as §1
# WPMY1-TP53BP1-CLTA = assay: as above
# How it was run: as §1
# WPMY1-TUBA1B-RELA [6] = assay: as above
# How it was run: as §1
# HepG2-GM130-SQSTM1 [7] = assay: lowest phenotypically active concentration; higher = less potent
# How it was run: as §1
# WPMY1-ACTB-RAB5A [8] = assay: as above
# How it was run: as §1
# WPMY1-GM130-SQSTM1 [9] = assay: as above
# How it was run: as §1
# WPMY1-CANX-COX4 [10] = assay: as above
# How it was run: as §1
SMILES,lowest phenotypically active concentration (WPMY1-TUBA1B-RELA [1]),phenotypically active (A549-ACTB-RAB5A),phenotypically active (A549-CANX-COX4),phenotypically active (A549-GM130-SQSTM1),phenotypically active (A549-TP53BP1-CLTA),phenotypically active (A549-TUBA1B-RELA),phenotypically active (HepG2-ACTB-RAB5A),phenotypically active (HepG2-CANX-COX4),phenotypically active (HepG2-GM130-SQSTM1 [2]),phenotypically active (HepG2-TP53BP1-CLTA),phenotypically active (HepG2-TUBA1B-RELA),phenotypically active (WPMY1-ACTB-RAB5A [3]),phenotypically active (WPMY1-CANX-COX4 [4]),phenotypically active (WPMY1-GM130-SQSTM1 [5]),phenotypically active (WPMY1-TP53BP1-CLTA),phenotypically active (WPMY1-TUBA1B-RELA [6]),lowest phenotypically active concentration (HepG2-GM130-SQSTM1 [7]),lowest phenotypically active concentration (WPMY1-ACTB-RAB5A [8]),lowest phenotypically active concentration (WPMY1-GM130-SQSTM1 [9]),lowest phenotypically active concentration (WPMY1-CANX-COX4 [10])
COc1ccc(S(=O)(=O)ON=C2C=C(C)C(=O)C(C)=C2)cc1,9 µM,0 (inactive),0 (inactive),1 (active),0 (inactive),1 (active),0 (inactive),0 (inactive),0 (inactive),0 (inactive),0 (inactive),0 (inactive),0 (inactive),0 (inactive),0 (inactive),1 (active),–,–,–,–
O=c1cc(N2CCOCC2)oc2c1ccc1ccccc12,9 µM,0 (inactive),0 (inactive),1 (active),0 (inactive),0 (inactive),0 (inactive),0 (inactive),0 (inactive),0 (inactive),0 (inactive),0 (inactive),0 (inactive),0 (inactive),0 (inactive),1 (active),–,–,–,–
Cc1ccc(-n2sc3ccccc3c2=O)cc1,–,0 (inactive),0 (inactive),0 (inactive),0 (inactive),0 (inactive),0 (inactive),1 (active),1 (active),0 (inactive),0 (inactive),1 (active),0 (inactive),1 (active),0 (inactive),0 (inactive),9 µM,9 µM,9 µM,–
Clc1ccc(C(c2ccc(Cl)cc2)[n+]2ccn(CC(OCc3ccc(Cl)cc3Cl)c3ccc(Cl)cc3Cl)c2)cc1 (stereo not drawn) [Calmidazolium chloride],3 µM,0 (inactive),0 (inactive),0 (inactive),0 (inactive),0 (inactive),1 (active),0 (inactive),0 (inactive),0 (inactive),1 (active),0 (inactive),1 (active),1 (active),0 (inactive),1 (active),–,–,3 µM,3 µM
Cc1cc(C(=O)Nc2cccc(C(=O)Nc3cccc(C(F)(F)F)c3)c2)on1,–,0 (inactive),0 (inactive),0 (inactive),0 (inactive),0 (inactive),0 (inactive),1 (active),0 (inactive),0 (inactive),0 (inactive),0 (inactive),0 (inactive),0 (inactive),0 (inactive),0 (inactive),–,–,–,–
O=C1NN(c2ccc(F)c(Cl)c2)C(=O)/C1=C\c1ccc([N+](=O)[O-])o1,–,0 (inactive),0 (inactive),1 (active),0 (inactive),0 (inactive),0 (inactive),0 (inactive),0 (inactive),0 (inactive),0 (inactive),0 (inactive),1 (active),1 (active),0 (inactive),0 (inactive),–,–,9 µM,9 µM
CCOc1nc(NC(=O)Cc2cc(OC)ccc2OC)cc(N)c1C#N,–,0 (inactive),0 (inactive),0 (inactive),0 (inactive),1 (active),0 (inactive),0 (inactive),0 (inactive),0 (inactive),0 (inactive),0 (inactive),0 (inactive),0 (inactive),0 (inactive),0 (inactive),–,–,–,–
C[C@H](NC(=O)[C@@H](O)c1cc(F)cc(F)c1)C(=O)N[C@@H]1C(=O)N(C)c2ccccc2-c2ccccc21,–,0 (inactive),0 (inactive),0 (inactive),0 (inactive),0 (inactive),0 (inactive),1 (active),0 (inactive),0 (inactive),0 (inactive),1 (active),1 (active),1 (active),0 (inactive),0 (inactive),–,≤ 0.3 µM,3 µM,1 µM
CC(C)(C)c1ccc(C(=O)Nc2cn3cc(-n4ccnc4)ccc3n2)cc1,–,0 (inactive),0 (inactive),0 (inactive),0 (inactive),0 (inactive),1 (active),0 (inactive),0 (inactive),0 (inactive),0 (inactive),0 (inactive),0 (inactive),0 (inactive),0 (inactive),0 (inactive),–,–,–,–
C[C@@H]1CN(Cc2ccc(F)cc2)[C@@H](C)CN1C(=O)c1cc2c(C(=O)C(=O)N(C)C)cn(C)c2cc1Cl [SCIO 469 hydrochloride],–,0 (inactive),0 (inactive),0 (inactive),0 (inactive),0 (inactive),1 (active),1 (active),0 (inactive),1 (active),1 (active),1 (active),1 (active),0 (inactive),0 (inactive),0 (inactive),–,1 µM,–,3 µM
Nc1nnc(Sc2ncc([N+](=O)[O-])s2)s1,–,0 (inactive),0 (inactive),0 (inactive),0 (inactive),1 (active),0 (inactive),0 (inactive),0 (inactive),0 (inactive),0 (inactive),0 (inactive),0 (inactive),0 (inactive),0 (inactive),0 (inactive),–,–,–,–
COc1cc(-c2cn(C)c(=O)c3cnccc23)c(OC)cc1CN(C)C,9 µM,0 (inactive),0 (inactive),0 (inactive),1 (active),0 (inactive),1 (active),0 (inactive),1 (active),0 (inactive),1 (active),0 (inactive),0 (inactive),0 (inactive),0 (inactive),1 (active),9 µM,–,–,–
CC1=C(/C=C/C(C)=C/C=C/C(C)=C/C(=O)O)C(C)(C)CCC1 [isotretinoin],–,0 (inactive),0 (inactive),0 (inactive),0 (inactive),0 (inactive),0 (inactive),1 (active),0 (inactive),0 (inactive),0 (inactive),0 (inactive),0 (inactive),0 (inactive),1 (active),0 (inactive),–,–,–,–
CC(C)N(CCCNC(=O)Nc1ccc(C(C)(C)C)cc1)C[C@H]1O[C@@H](n2ccc3c(N)ncnc32)[C@H](O)[C@@H]1O,3 µM,0 (inactive),0 (inactive),0 (inactive),0 (inactive),0 (inactive),1 (active),0 (inactive),1 (active),1 (active),1 (active),0 (inactive),0 (inactive),0 (inactive),0 (inactive),1 (active),≤ 0.3 µM,–,–,–
COc1ccc(CC2c3cc(OC)c(OC)cc3CC[N+]2(C)CCC(=O)OCCCCCOC(=O)CC[N+]2(C)CCc3cc(OC)c(OC)cc3C2Cc2ccc(OC)c(OC)c2)cc1OC (stereo not drawn) [Atracurium besilate],–,0 (inactive),0 (inactive),0 (inactive),0 (inactive),0 (inactive),0 (inactive),1 (active),1 (active),0 (inactive),0 (inactive),1 (active),0 (inactive),1 (active),0 (inactive),0 (inactive),3 µM,3 µM,9 µM,–
O=C(O)COc1ccc(Br)cc1/C=C1\SC(=S)N(Cc2cccnc2)C1=O,–,0 (inactive),0 (inactive),1 (active),0 (inactive),0 (inactive),0 (inactive),0 (inactive),1 (active),0 (inactive),0 (inactive),0 (inactive),0 (inactive),1 (active),0 (inactive),0 (inactive),3 µM,–,3 µM,–
C[C@H](NC(=O)c1sccc1OCc1ccc(Cl)cc1)c1ccccc1,–,0 (inactive),0 (inactive),0 (inactive),1 (active),0 (inactive),0 (inactive),0 (inactive),0 (inactive),0 (inactive),0 (inactive),1 (active),0 (inactive),1 (active),1 (active),0 (inactive),–,≤ 0.3 µM,3 µM,–
O=C(Nc1ccccc1)N1CCN(c2nc(-c3ccccc3)ns2)CC1,–,0 (inactive),0 (inactive),0 (inactive),0 (inactive),0 (inactive),0 (inactive),1 (active),0 (inactive),1 (active),1 (active),0 (inactive),0 (inactive),1 (active),0 (inactive),0 (inactive),–,–,9 µM,–
NS(=O)(=O)c1cc2c(cc1C(F)(F)F)NC(Cc1ccccc1)NS2(=O)=O (stereo not drawn) [bendroflumethiazide],–,0 (inactive),0 (inactive),0 (inactive),0 (inactive),0 (inactive),0 (inactive),1 (active),0 (inactive),0 (inactive),0 (inactive),0 (inactive),0 (inactive),0 (inactive),0 (inactive),0 (inactive),–,–,–,–
CCOC(=O)c1ccc(N2NC(=O)/C(=C/c3ccc([N+](=O)[O-])o3)C2=O)cc1,–,0 (inactive),0 (inactive),0 (inactive),0 (inactive),0 (inactive),0 (inactive),0 (inactive),0 (inactive),0 (inactive),0 (inactive),0 (inactive),1 (active),1 (active),0 (inactive),0 (inactive),–,–,9 µM,9 µM
Nc1ncnc2c1c(COc1cccc(Cl)c1)nn2C1CCOCC1,–,0 (inactive),0 (inactive),0 (inactive),0 (inactive),0 (inactive),0 (inactive),0 (inactive),0 (inactive),1 (active),0 (inactive),0 (inactive),0 (inactive),0 (inactive),0 (inactive),0 (inactive),–,–,–,–
Cn1cnc(N)c2ncnc1-2 [3-Methyladenine],–,0 (inactive),0 (inactive),0 (inactive),0 (inactive),0 (inactive),0 (inactive),0 (inactive),0 (inactive),0 (inactive),0 (inactive),1 (active),0 (inactive),0 (inactive),0 (inactive),0 (inactive),–,1 µM,–,–
Oc1cc(O)cc(/C=C/c2ccc(O)c(O)c2)c1 [Piceatannol],9 µM,0 (inactive),0 (inactive),0 (inactive),0 (inactive),0 (inactive),0 (inactive),0 (inactive),0 (inactive),0 (inactive),0 (inactive),1 (active),0 (inactive),1 (active),0 (inactive),1 (active),–,9 µM,3 µM,–
